Most compounds without a hit are left out; they make up all but 1.4% or so of the library.
Mtb hypoxia rep: inhibitors of hypoxia-regulated fluorescent reporter in Mycobacterium tuberculosis. 0.1% of 300,000 active. fluorescence inhibition, % (test concentration not listed). M. tuberculosis hypoxia-regulated fluorescent reporter, fluorescence; in the data active = fluorescence inhibition mostly above about 23%, no sharp cut-off; inactive = mostly below about 17%
3CLpro inhibitor: SARS-CoV 3CLpro protease inhibition; P0C6X7; recombinant SARS-CoV 3CLpro, quenched FRET peptide cleavage; inhibition, % at 6 µM; 0.14% of 290,000 active; in the data active = inhibition above about 12%
BJeLR viability: kills HRASV12-expressing BJeLR cells; BJeLR (HRASV12) viability, CellTiter-Glo ATP luminescence, 48 h; inhibition, % (concentration not given with the values); 0.17% of 300,000 active; AID 1554; in the data active = inhibition above about 50%
PrPC TRFRET: inhibitors of human cell surface prion protein PrPC; P04156; TR-FRET read-out; inhibition, % at 13.8 µM; 0.43% of 370,000 active; AID 720596; in the data active = inhibition above about 24%; also: 0% = median of the test wells and 100% = reference compound wells
PrP UTR inh: inhibition of PrP 5' UTR reporter expression | cell-based PrP 5' UTR mRNA reporter, plate reader | inhibition, % (concentration not given with the values) | 0.35% of 340,000 active | AID 488862; in the data active = inhibition above about 52%; also: 0 = median of the neutral control wells
RecA splice inh: inhibitors of M. tuberculosis RecA intein splicing; AID 2221; cell-free RecA intein splicing, fluorescence; P9WHJ3; inhibition, % (test concentration not listed); 0.75% of 290,000 active; in the data active = inhibition above about 30%;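 also: 0% = vehicle wells and 100% = reference inhibitor control wells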
Target sequence (P9WHJ3 whole entry, looked up, canonical isoform): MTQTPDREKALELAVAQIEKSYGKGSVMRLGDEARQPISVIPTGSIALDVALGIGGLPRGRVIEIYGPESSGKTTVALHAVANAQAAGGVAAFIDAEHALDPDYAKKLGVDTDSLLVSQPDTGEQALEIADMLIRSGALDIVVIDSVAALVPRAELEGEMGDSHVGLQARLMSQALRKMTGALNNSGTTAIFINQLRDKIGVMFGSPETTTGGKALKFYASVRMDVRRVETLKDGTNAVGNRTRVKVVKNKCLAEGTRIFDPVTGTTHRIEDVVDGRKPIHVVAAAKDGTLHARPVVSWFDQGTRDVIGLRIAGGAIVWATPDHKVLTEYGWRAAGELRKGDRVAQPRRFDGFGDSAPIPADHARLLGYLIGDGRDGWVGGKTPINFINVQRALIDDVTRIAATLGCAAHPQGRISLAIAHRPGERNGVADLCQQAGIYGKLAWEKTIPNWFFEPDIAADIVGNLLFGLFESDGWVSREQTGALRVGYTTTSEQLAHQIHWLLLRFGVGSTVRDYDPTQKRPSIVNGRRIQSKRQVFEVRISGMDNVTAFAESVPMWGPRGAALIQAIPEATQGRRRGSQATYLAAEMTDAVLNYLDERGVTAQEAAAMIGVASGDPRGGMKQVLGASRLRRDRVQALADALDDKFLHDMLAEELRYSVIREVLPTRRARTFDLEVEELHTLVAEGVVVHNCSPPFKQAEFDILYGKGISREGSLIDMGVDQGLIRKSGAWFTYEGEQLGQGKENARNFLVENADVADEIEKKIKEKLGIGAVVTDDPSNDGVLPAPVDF
Starred values were filed as active, the others as inactive; . = no result given; ! = repeats disagree.

SMILES | Mtb hypoxia rep | 3CLpro inhibitor | BJeLR viability | PrPC TRFRET | PrP UTR inh | RecA splice inh
c1ccc(-c2nc(N3CCCCCC3)nc(-n3ccnc3)n2)cc1 | . | -1.0 | 3.5 | 1.7 | -9.6 | 45.9*
Oc1c(Br)cc(Br)cc1Oc1ccc(Br)cc1Br | . | 1.4 | 10.3 | . | . | 39.2*
COc1ccc(Nc2oc(COc3ccccc3F)nc2C#N)cc1 | . | 4.9 | -7.4 | -0.8 | 7.4 | 40.5*
O=C1C(Cl)=C(NCC2CCCO2)C(=O)N1c1ccccc1 (stereo not given) | -0.1 | -2.5 | 3.9 | 2.5 | -21.5 | 32.8*
NC1=NCC(c2ccccc2)N1CCc1cc(C(F)(F)F)cc(C(F)(F)F)c1 (stereo not given) | 4.9 | . | . | . | . | .
CC(C)(C)c1nnc(NN=Cc2ccccc2O)n(N)c1=O | -3.7 | . | . | . | . | .
O=C(N/N=C/c1ccc([N+](=O)[O-])o1)c1cc2c(ccc3ccccc32)o1 | . | 4.4 | . | 4.0 | -22.4 | .
Cc1cccc(NC(=O)/C=C/c2ccc([N+](=O)[O-])s2)c1 | 19.5 | 3.3 | 82.8* | -5.3 | -44.7 | -4.3
CCCC(=C1c2ccccc2C(=O)N1c1ccccc1)c1ccc(OC2CCCCO2)cc1 (stereo not given) | 9.2 | . | . | . | . | .
COc1cc(CCCN2C(=S)NCC2Cc2ccccc2)cc(OC)c1OC (stereo not given) | 4.0 | . | . | . | . | .
Cc1ccc(NC2=C(Cl)C(=O)OC2OC(=O)c2ccco2)cc1C (stereo not given) | 7.6 | 6.4 | 0.6 | 9.1 | -0.3 | 54.0*
O=C(CC1CC=CCCC(Cc2ccc(F)cc2)C(=O)OCC2CCCN2C1=O)NC(CO)Cc1ccccc1 (stereo not given) | 0.1 | . | . | . | . | .
CSc1ccc(C(c2c(C(=O)O)[nH]c3ccccc23)c2c(C(=O)O)[nH]c3ccccc23)cc1 | -4.1 | 7.7 | 1.0 | 21.6 | 3.7 | 9.6
CCc1ccc(/C=C2/SC(=S)N(CCC(=O)Nc3cccnc3)C2=O)cc1 | 1.1 | -1.4 | 101.8* | -2.1 | -12.4 | -2.1
CC1=C(C)C(=NOS(=O)(=O)c2ccccc2)C=CC1=O | 15.5 | . | . | . | . | .
Cc1[nH][nH]c(=O)c1C(c1ccc(-c2cccc(Cl)c2)o1)c1c(C)[nH][nH]c1=O | 16.9 | 6.0 | 4.7 | . | -9.4 | 96.6*
CC(Cc1ccccc1)=NNC(=O)c1cccnc1 | 8.4 | . | . | . | . | .
S=c1nc[nH]c2nc[nH]c12 | . | -2.8 | 76.4* | -0.3 | 9.5 | -1.7
O=C(N/N=C/c1ccc([N+](=O)[O-])o1)c1ccccc1NS(=O)(=O)c1cccs1 | . | 3.2 | 6.4 | -14.0 | -6.2 | 40.0*
COc1ccccc1/C=C1\SC(=S)N(CCC(=O)NCCCn2ccnc2)C1=O | 5.6 | -2.0 | 77.7* | -15.7 | -1.1 | 2.7
CCc1ccc(/C=C2/SC(=S)N(CCC(=O)NCCCN3CCOCC3)C2=O)cc1 | 9.5 | 4.7 | 105.7* | -2.6 | -18.0 | -1.3
C=CCC(CC(=O)NC(CO)Cc1ccccc1)C(=O)NC(COC(=O)C(CC=C)Cc1ccc(F)cc1)Cc1ccccc1 (stereo not given) | 38.1*! | . | . | . | . | .
Cn1nc(C(C)(C)C)cc1C(=O)Sc1cccc(Br)c1 | . | -3.0 | -5.3 | 5.3 | -5.8 | 42.7*
O=C1CCC(OCc2ccccc2)CCN1CCC(Sc1ccccc1)c1ccccc1 (stereo not given) | 11.5 | . | . | . | . | .
CCc1ccc(S(=O)(=O)N=C2C=CC(=O)c3ccccc32)cc1 | -3.5 | . | . | . | . | .
SMILES | Mtb hypoxia rep | 3CLpro inhibitor | BJeLR viability | PrPC TRFRET | PrP UTR inh | RecA splice inh
COC(=O)C1C2CC3c4[nH]c5cc(OC)ccc5c4CCN3CC2CC(OC(=O)C=Cc2cc(OC)c(OC)c(OC)c2)C1OC (stereo not given) | -8.2 | . | . | . | . | .
O=C1C2=C(NC(=S)NC2c2ccc(Cl)cc2)NC(c2ccc(Cl)cc2)N1c1ccc(Cl)cc1 (stereo not given) | 0.2 | 2.2 | -4.8 | 2.4 | -4.0 | 36.8*
O=C(CN1CCOCC1)NN=Cc1ccc(-c2ccc(Br)cc2)o1 | 2.9 | . | . | . | . | .
O=C(CCl)Nc1cc(S(=O)(=O)N2CCCCCC2)ccc1Cl | 15.9 | -2.3 | 4.5 | 3.7 | 6.7 | 66.7*
O=C(CCN1C(=O)/C(=C\c2cccc(Br)c2)SC1=S)NCCCN1CCOCC1 | 2.3 | 4.0 | 84.9* | -9.8 | -6.2 | 6.1
Oc1ccc(CCNc2ncnc3ccc(Cl)cc23)cc1 | . | -3.7 | 10.4 | 36.2* | 8.4 | 4.4
CCNC(=S)NN=Cc1ccc(C(=O)O)cc1 | 9.5 | . | . | . | . | .
COc1ccc(N=C2S/C(=C\c3ccc(Cl)c([N+](=O)[O-])c3)C(=O)N2CCN(C)C)cc1 | . | 1.0 | 58.6* | -28.2 | . | 17.8
C=CCOn1c(=O)c(-c2ccc(OC)c(OC)c2)[n+]([O-])c2ccccc21 | 6.9 | 3.1 | -2.8 | -39.0 | -24.0 | -0.6
CCOC(=O)[C@]12Cc3cc(OC)ccc3[C@H]1N(C1CCCCC1)C(=O)c1cc(OC)ccc12 | . | . | . | 22.3 | . | .
Clc1cccc(-c2ccc(CNCc3ccccn3)o2)c1 | 9.5 | -3.3 | -1.5 | -0.9 | -13.6 | 8.9
CC1(C)CC2(CC(c3ccccc3F)c3cc(Cl)c(O)cc3O2)NC(=S)N1 (stereo not given) | -4.2 | 4.1 | -9.6 | -11.0 | -35.0 | 3.4
C=C(C)C(=O)Nc1cccc(C2=NOC3(C2)CC(C(N)=O)N(C(=O)CC#N)C3)c1 (stereo not given) | 4.6 | . | . | . | . | .
Cc1cccc(N2CCN(C(=O)c3ccc4c(c3)NC(=O)C(CSCc3ccc(F)cc3)N4)CC2C)c1 (stereo not given) | . | 2.6 | -1.5 | . | . | 32.5*
COc1cc(C=Cc2ccc3cccc([N+](=O)[O-])c3n2)ccc1OCC#N | 1.3 | . | . | . | . | .
CCOC(=O)c1cnc2ccc(C)cc2c1Sc1ccc(F)cc1 | . | 1.2 | -7.5 | 0.4 | -41.5 | 66.6*
COc1cc(/C=C2\SC(N)=NC2=O)ccc1OCC(=O)Nc1ccccc1C | 56.8* | . | . | -6.0 | -21.4 | .
CN(CC1CCOCC1)C(=O)CC1C(=O)NCCN1CC=Cc1ccccc1 (stereo not given) | 4.8 | . | . | . | . | .
CC1CCCC(C)N1C(=O)COC(=O)c1cccnc1Cl (stereo not given) | 33.8* | . | . | -6.4 | -27.1 | .
